Assay [1] in a line: qHTS assay to identify small molecule agonists of the constitutive androstane receptor (CAR) signaling pathway - cell viability counter screen (AID 1224836). Further: nearly all actives have a fitted effect of over 45% in size. Put shortly:
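Viability read-out: CellTiter-Fluor fluorescence after 23 h compound exposure at 37 C/5% CO2 in double-stable HepG2-CYP2B6-hCAR cells, with PK11195 present at 0.75 uM final; compounds tested in 15-point titration.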
(In qHTS, concentration-response curves come from the screen itself.)

Assay [2] can be described thus: qHTS assay to identify small molecule antagonists of the constitutive androstane receptor (CAR) signaling pathway - cell viability counter screen (AID 1224837). Further: nearly all actives have a fitted effect of over 45% in size. An outline of the steps:
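Using CellTiter-Fluor, viability is scored in HepG2 cells stably carrying hCAR and a 2.2kb CYP2B6 reporter after 23 hr compound exposure across 15 concentrations, with CITCO present at 50 nM.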

The target in assay [3] is Nuclear receptor subfamily 1 group I member 3 (Homo sapiens) (UniProt Q14994). Kind of assay: qHTS assay to identify small molecule antagonists of the constitutive androstane receptor (CAR) signaling pathway (AID 1224838).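 Further: HepG2 cells stably expressing hCAR with CYP2B6 luciferase reporter stimulated by CITCO; nearly all actives have a fitted effect of over 40% in size.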 Put shortly: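 Reporter luminescence was quantified after 24 h exposure of hCAR/CYP2B6-2.2kb double-stable HepG2 cells to compounds at 15 concentrations in the presence of 50 nM CITCO final.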
Chain of Nuclear receptor subfamily 1 group I member 3 (Homo sapiens) (Q14994 whole entry, looked up): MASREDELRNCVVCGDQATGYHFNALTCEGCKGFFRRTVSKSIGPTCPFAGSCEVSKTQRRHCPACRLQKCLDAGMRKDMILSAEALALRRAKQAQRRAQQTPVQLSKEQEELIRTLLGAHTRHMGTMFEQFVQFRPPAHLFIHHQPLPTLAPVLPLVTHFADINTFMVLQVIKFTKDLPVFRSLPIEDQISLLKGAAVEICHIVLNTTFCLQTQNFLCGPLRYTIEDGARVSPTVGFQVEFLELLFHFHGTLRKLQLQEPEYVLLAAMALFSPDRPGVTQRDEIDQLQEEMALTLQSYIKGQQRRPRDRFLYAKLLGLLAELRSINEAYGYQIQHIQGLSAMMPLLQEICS

Assay [4] shares this target. Kind of assay: qHTS assay to identify small molecule agonists of the constitutive androstane receptor (CAR) signaling pathway (AID 1224839). Further: nearly all actives have a fitted effect of over 15% in size. Further: potency means the concentration at half of the fitted maximal effect.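 On activation: HepG2 cells stably carrying human CAR and a CYP2B6 luciferase reporter.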 An outline of the steps:
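Luminescence read-out (ONE-Glo, 30 min, room temperature) from double-stable HepG2-CYP2B6-hCAR cells exposed 24 h to 15-point compound series in presence of 0.75 uM PK11195 final.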

The nature of assay [5]: qHTS assay to identify small molecule antagonists of the estrogen related receptor signaling pathway with the pleiotropic PPARgamma coactivator (PGC) from Tox21 10K library - cell viability counter screen (AID 1224840; active means well fitted cell-killing curve with a large enough effect in the repeat runs, not every such curve was filed as active; further: nearly all actives have a fitted effect of over 40% in size). An outline of the steps:
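Here the PGC/ERR cells serve as a cytotoxicity control: they are exposed to compounds for 17.5 hours at 37 C, and live-cell signal is quantified using CellTiter-Fluor fluorescence.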

Assay [6] can be described thus: qHTS assay to identify small molecule antagonists of the estrogen related receptor signaling pathway with the pleiotropic PPARgamma coactivator (PGC) from Tox21 10K library (AID 1224841; call rule not given here; further: actives are mostly falling curves and most rising ones were filed inactive; nearly all actives have a fitted effect of over 50% in size; further: potency means the concentration at half of the fitted maximal effect). Put shortly: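 Each well held 2,000 PGC/ERR cells, pre-incubated six hours (37 C, 5% CO2). Test substances in DMSO were added by pin tool and left for 18 h at 37 C before luciferase detection by One-Glo.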

The nature of assay [7]: qHTS assay to identify small molecule agonists of the estrogen related receptor signaling pathway with the pleiotropic PPARgamma coactivator (PGC) from Tox21 10K library (AID 1224842). Further: nearly all actives have a fitted effect of over 15% in size. Further: potency means the concentration at half of the fitted maximal effect. An outline of the steps:
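PGC/ERR reporter cell line, 2,000 cells per well, incubated 6 h at 37 C before 23 nL compound in DMSO was added. After 18 h at 37 C, One-Glo luminescence read following 30 min at room temperature.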

Assay [8] addresses Thyrotropin receptor (Homo sapiens) (UniProt P16473). Kind of assay: qHTS assay to identify small molecule agonists of the thyroid stimulating hormone receptor (TSHR) signaling pathway (AID 1224843; calls by dose curve; further: nearly all actives have a fitted effect of over 45% in size). Put shortly:
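Steps: seed 800 TSHR-HEK293 cells per well; add test compound and hold 30 min at ambient temperature; dispense cAMP-d2 then anti-cAMP cryptate; incubate 1 h at ambient; measure fluorescence intensity.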

Assay [9] can be described thus: qHTS assay to identify small molecule agonists of the hypoxia (HIF-1) signaling pathway - cell viability counter screen (AID 1224844; calls by dose curve; further: nearly all actives have a fitted effect of over 50% in size). An outline of the steps: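 Multiplexed with the HRE beta-lactamase assay, this viability read used CellTiter-Glo luminescence (30 min, RT) on HRE-bla ME-180 cells treated 17 hrs with compounds in 0.5% dialyzed FBS medium.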
The nature of assay [10]: qHTS assay to identify small molecule agonists of H2AX (AID 1224845; active means well fitted activation curve with a large enough effect in the signal ratio in the repeat runs, not every such curve was filed as active; the % refers to the signal ratio). Put shortly: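 Wild-type CHO-K1 cells, plated overnight, exposed 3hr at 37C to 15 concentrations (0.76% DMSO final). Lysed, then HTRF anti-pH2AX (S139) cryptate and anti-H2AX-d2 antibodies, 24 hr room temperature; 665/620 nm emission read.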
The nature of assay [11]: qHTS assay to identify small molecule agonists of the hypoxia (HIF-1) signaling pathway (AID 1224846; active means well fitted activation curve with a large enough effect in the signal ratio in the repeat runs, not every such curve was filed as active; the % refers to the signal ratio). An outline of the steps:
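Hypoxia-pathway activation was scored as increased beta-lactamase from an HRE-controlled reporter in ME-180 cells; plated at 2,000 cells per well with 0.5% dialyzed FBS, they were exposed 17 hrs to compounds and then given CCF4-AM.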

The nature of assay [12]: qHTS assay to identify small molecule agonists of H2AX - cell viability counter screen (AID 1224847; calls by dose curve; further: top concentration of the series differs between compounds; nearly all actives have a fitted effect of over 30% in size). Put shortly: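 CHO-K1 wt, 1000 cells/well, o/n 37C; cpds 15 conc, 3 h 37C, 0.76% DMSO; CellTiter-Glo, 30 min RT, luminescence.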
Assay [13] can be described thus: qHTS assay to identify small molecule antagonists of the estrogen related receptor (ERR) signaling pathway from Tox21 library (AID 1224848). Further: nearly all actives have a fitted effect of over 50% in size. Further: potency means the concentration at half of the fitted maximal effect. An outline of the steps:
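Luminescent reporter read-out (ONE-Glo) from NTP's ERR cell line after 18 h treatment at 37 C with DMSO-dissolved Tox21 compounds; cells pre-plated 6 h beforehand at 2,000 per well.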

The nature of assay [14]: qHTS assay to identify small molecule agonists of the estrogen related receptor (ERR) signaling pathway from Tox21 library (AID 1224849; calls by dose curve; further: nearly all actives have a fitted effect of over 15% in size). As to conditions: ERR reporter cell line, ONE-Glo luciferase, 18 h. An outline of the steps:
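Six hours post-seeding at 37 C/5% CO2, ERR cells receive DMSO-solubilised compounds; after 18 h at 37 C, ONE-Glo reagent is applied and luminescence recorded.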

A short description of assay [15]: qHTS RealTime-Glo MT Cell Viability Assay in HepG2 cells - 24 hour (AID 1224867). Further: nearly all actives have a fitted effect of over 50% in size. An outline of the steps:
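Real-time, nonlytic viability: 600 HepG2 cells/well mixed with NanoLuc enzyme plus prosubstrate; 5 h settle, compound (DMSO) added by pintool; luminescence monitored over 40 h at 37 C.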

A short description of assay [16]: qHTS RealTime-Glo MT Cell Viability Assay in HEK293 cells - 32 hour (AID 1224868). Put shortly: (§1)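 Cells + reagent dispensed (600 cells/well, HEK293) → 5 h at 37 C/5% CO2 → 23 nL compound in DMSO pinned → 40 h at 37 C → luminescence read at 0, 8, 16, 24, 32, 40 h.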
A short description of assay [17]: A CellTox Green Cytotoxicity Assay to monitor cytotoxicity in HEK293 cells - 0 hour (AID 1224869). Further: nearly all actives have a fitted effect of over 50% in size. An outline of the steps:
(§2)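 Seeding of HEK293 cells together with cytotoxicity dye preceded a 5 h incubation at 37 C/5% CO2. Test compounds in DMSO were then added and fluorescence monitored across 40 h.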

The nature of assay [18]: qHTS RealTime-Glo MT Cell Viability Assay in HepG2 cells - 40 hour (AID 1224870). Further: nearly all actives have a fitted effect of over 50% in size. Put shortly: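 HepG2 cells (600/well) mixed with RealTime-Glo MT reagent, settled 5 h at 37 C/5% CO2 before compound addition. Nonlytic NanoLuc luminescence from viable-cell prosubstrate reduction read repeatedly during 40 h treatment at 37 C.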
Assay [19] is described as follows: A CellTox Green Cytotoxicity Assay to monitor cytotoxicity in HEK293 cells - 40 hour (AID 1224871). Further: nearly all actives have a fitted effect of over 45% in size. An outline of the steps: as §2
The nature of assay [20]: qHTS RealTime-Glo MT Cell Viability Assay in HEK293 cells - 16 hour (AID 1224872). An outline of the steps:
as §1

Molecules are shown by their SMILES. Several values for one entry are separate records, joined by “and”; a condition that tells them apart may be missing. Equal entries are not always repeated. Inconclusive results are not listed. Where a structure was tested more than once in an assay, its records may differ in their call. Activity calls are given as the source filed them. Unless noted, the call rests on the fitted dose curve; in most records, active means well fitted curve in the direction sought with a large enough effect in the repeat runs; inconclusive means weak or mixed curves; inactive means no such curve, though single readings can be large; an effect the other way counts as inactive or inconclusive.
On the % scale 0 is the no-effect control and ±100 the full control effect.

Chain of Thyrotropin receptor (Homo sapiens) (P16473 whole entry, looked up): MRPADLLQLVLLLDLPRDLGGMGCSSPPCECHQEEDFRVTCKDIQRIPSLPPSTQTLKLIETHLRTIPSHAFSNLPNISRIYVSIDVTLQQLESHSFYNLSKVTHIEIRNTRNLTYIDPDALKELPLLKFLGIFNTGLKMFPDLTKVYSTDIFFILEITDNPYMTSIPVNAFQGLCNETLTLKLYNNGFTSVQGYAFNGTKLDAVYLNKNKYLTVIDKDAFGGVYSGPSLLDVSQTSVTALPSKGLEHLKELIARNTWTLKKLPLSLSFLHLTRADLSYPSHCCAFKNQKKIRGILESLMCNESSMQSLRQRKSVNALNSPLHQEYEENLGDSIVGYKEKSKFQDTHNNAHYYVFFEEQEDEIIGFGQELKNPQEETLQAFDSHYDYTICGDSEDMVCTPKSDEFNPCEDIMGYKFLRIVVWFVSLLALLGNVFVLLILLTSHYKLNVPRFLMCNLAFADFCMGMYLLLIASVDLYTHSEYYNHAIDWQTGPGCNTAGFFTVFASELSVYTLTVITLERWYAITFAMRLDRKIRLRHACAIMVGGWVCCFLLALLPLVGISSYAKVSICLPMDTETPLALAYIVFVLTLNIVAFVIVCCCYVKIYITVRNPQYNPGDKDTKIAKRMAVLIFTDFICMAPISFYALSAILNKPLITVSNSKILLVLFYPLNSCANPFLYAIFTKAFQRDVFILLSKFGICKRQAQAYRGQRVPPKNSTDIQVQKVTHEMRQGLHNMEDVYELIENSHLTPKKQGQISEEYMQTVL

Consider `C=CC(=O)OCCCCCCCC`, for which the Potency result in assay [1], in [2], in [3], in assay [4], in [5] and in assay [7] was “inactive” each time. Besides, the Potency result in assay [8], in assay [9], in assay [10], in assay [11], in assay [12] and in [13] was “inactive” throughout. In addition, the Potency result in [15], in assay [16], in assay [17], in assay [18], in [19] and in assay [20] was “inactive” each time. Further, the Potency in assay [6] is 13.7 µM (active). In addition, the activity change, positive = activation in assay [14] (at 92.4 µM (top of the series)) was 2.1% (inactive).

Turning to `O=C(O)CCc1ccccc1`, the Potency entry in assay [1], in assay [2], in assay [3], in [4], in assay [5] and in [6] was “inactive” in each case. In addition, the Potency result in assay [7], in [8], in assay [9], in assay [10], in assay [11] and in assay [12] was “inactive” each time. The Potency result in [15], in assay [16], in assay [18], in assay [19] and in assay [20] was “inactive” throughout. Besides, the activity change, positive = activation in assay [14] (at 92.4 µM (top of the series)) was 0.886% (inactive).

For the compound `CC(C)(c1ccccc1)c1ccc(Nc2ccc(C(C)(C)c3ccccc3)cc2)cc1`, the Potency result in assay [1], in assay [2], in assay [3], in assay [4], in assay [5] and in [6] was “inactive” in each case. Besides, the Potency entry in assay [7], in assay [8], in assay [9], in assay [10], in [12] and in [15] was “inactive” throughout. In addition, the Potency result in assay [16], in [17], in assay [18], in [19] and in assay [20] was “inactive” throughout. For the same compound, in [13], the Potency is 15.3 µM (active) and inactive. Besides, the activity change, positive = activation in assay [14] (at 92.4 µM (top of the series)) is -43.2% (inactive) and -18.6% (inactive).

With `CC1COC(=O)O1` (stereo unspecified), the Potency entry in [1], in assay [2], in [3], in assay [4], in assay [5] and in assay [6] was “inactive” each time. The Potency result in [7], in [8], in assay [9], in assay [10], in assay [11] and in assay [12] was “inactive” throughout. Further, the Potency entry in assay [13], in [15], in [16], in [17], in assay [18] and in assay [19] was “inactive” each time. Further, the Potency result in assay [20] is “inactive”. Moreover, in assay [14] (at 92.4 µM (top of the series)), the activity change, positive = activation is 4.88% (inactive) and 5.46% (inactive).

Take `CC(C)CCOC(=O)c1ccc(N(C)C)cc1`: the Potency result in [1], in [2], in [3], in assay [5], in [6] and in assay [8] was “inactive” in each case. The Potency result in [9], in assay [10], in assay [11], in [12], in assay [15] and in [16] was “inactive” in each case. The Potency result in assay [17], in assay [18], in [19] and in [20] was “inactive” each time. The Potency is 13.3 µM (active) in assay [4] and 10.6 µM (active) in [7]. In addition, the activity change, positive = activation in assay [14] (at 42.5 µM (top of the series)) was 81.2% (active).

As to `CCCCN(CCO)CCCC`, the Potency entry in assay [1], in assay [2], in assay [3], in assay [4], in [5] and in assay [6] was “inactive” throughout. The Potency result in assay [7], in [8], in [9], in [10], in assay [11] and in assay [12] was “inactive” throughout. The Potency result in assay [13], in [15], in [16], in [17], in assay [18] and in assay [19] was “inactive” in each case. Also, the Potency result in assay [20] was “inactive”. Further, the activity change, positive = activation in assay [14] (at 92.4 µM (top of the series)) was 1.42% (inactive).

Source of the values: PubChem BioAssay (Tox21).
